Most compounds without a hit are left out; they make up all but 11% or so of the library.
HPGD block: qHTS Assay for Inhibitors of HPGD (15-Hydroxyprostaglandin Dehydrogenase); purified HPGD, NADH fluorescence kinetic, PGE2 substrate; hit rate 4.3% among 150,000; Potency, µM, for inactives: top-dose activity change, negative = inhibition, most hits filed as inhibitors; AID 894, 2007; 15-hydroxyprostaglandin dehydrogenase [NAD(+)] (Homo sapiens), P15428; further: potency means the concentration at half of the fitted maximal effect
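NADH formation kinetics: reaction with 30 uM PGE2 and 1 mM NAD+ (final), 20 nM enzyme, Tris-HCl pH 8 with Tween 20, after 15 min compound preincubation at room temperature. Fluorescence change, last versus first of five reads.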
JMJD2E inh: qHTS Assay for Inhibitors of Human Jumonji Domain Containing 2E (JMJD2E) | Lysine-specific demethylase 4E (Homo sapiens), B2RXH2 | JMJD2E catalytic domain, FDH-coupled NADH fluorescence (FDH is formaldehyde dehydrogenase) | Potency, µM (doses to about 57.1 µM), for inactives: at the highest dose activity change, negative = inhibition, usual class: inhibitors | hit rate 1.6% among 230,000 | AID 2147, 2009;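 further: potency means the concentration at half of the fitted maximal effect; 0% = wells with enzyme and -100% = buffer wells without enzyme; nearly all actives have a fitted effect of over 50% in size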
ALDH1A1 block: qHTS Assay for Inhibitors of Aldehyde Dehydrogenase 1 (ALDH1A1) | Aldehyde dehydrogenase 1A1 (Homo sapiens), P00352 | Purified ALDH1A1, NADH fluorescence, propionaldehyde substrate | Potency, µM (highest dose often 75.3 µM), without a hit: top-dose activity, negative = inhibition, most hits filed as inhibitors | hit rate 7.3% among 220,000 | AID 1030, 2008;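 further: potency means the concentration at half of the fitted maximal effect; plate controls were no enzyme wells and a reference inhibitor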
Target sequence (P00352 whole entry, looked up): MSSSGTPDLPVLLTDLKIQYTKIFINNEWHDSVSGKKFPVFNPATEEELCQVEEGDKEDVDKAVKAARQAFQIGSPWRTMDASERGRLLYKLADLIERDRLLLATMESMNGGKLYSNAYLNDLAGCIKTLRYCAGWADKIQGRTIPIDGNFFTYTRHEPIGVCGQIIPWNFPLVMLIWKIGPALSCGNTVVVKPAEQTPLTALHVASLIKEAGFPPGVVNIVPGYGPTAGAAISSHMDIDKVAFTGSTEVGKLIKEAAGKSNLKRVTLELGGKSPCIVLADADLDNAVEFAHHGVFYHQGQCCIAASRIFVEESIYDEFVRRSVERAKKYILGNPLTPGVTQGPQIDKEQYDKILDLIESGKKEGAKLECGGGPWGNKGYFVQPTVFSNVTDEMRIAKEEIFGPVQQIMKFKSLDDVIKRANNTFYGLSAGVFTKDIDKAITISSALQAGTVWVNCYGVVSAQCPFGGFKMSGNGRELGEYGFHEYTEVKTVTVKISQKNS
PNC inhibitor: High Content Assay for Compounds that inhibit the Assembly of the Perinucleolar Compartment; AID 2417, 2010; hit rate 3.1% among 140,000; activity change (PNC), negative = inhibition, % at 10 µM; PC3M PTB-GFP, PNC prevalence imaging, 16 h; hits give low values;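 active means readout at or below -70, meaning at least 70% loss of cells showing the perinucleolar compartment, a nuclear body marking cancer cells; inconclusive means readout between -30 and a set limit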;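 further: plate controls were DMSO wells for no effect and camptothecin positive control wells for full effect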
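Read-out is percentage of cells bearing a perinucleolar compartment, from automated 20x imaging of fixed, Hoechst-stained PC3M PTB-GFP cells. Cells were seeded 4 h, then exposed 16 h to compound (23 nl of library stock) in duplicate plates.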
* hit, by the source's call; ? = inconclusive; . = no result shown; [ ] = another dose, or the depositor's remark. Unless noted, the call rests on the fitted dose curve; in most records, active means well fitted inhibition curve with a large enough effect (not every such curve was filed as active); inconclusive means small, poorly fitted or top-dose-only effect, or another doubt; inactive means no such curve, though single readings can be large or run the other way. Unless noted, on the % scale 0 is the no-effect control and ±100 the full control effect.

SMILES	HPGD block	JMJD2E inh	ALDH1A1 block	PNC inhibitor
CCOc1ccc(OCC)c(S(=O)(=O)N2CCOCC2)c1	.	3%	-3%	.
NC1=NC(c2ccc(Cl)cc2)C(C(=O)c2ccccc2)N1 (centres undefined)	.	-1%	.	.
COc1ccccc1-c1ccc(NC2CCCC2)nn1	6.3µM*	-16%	0%	42
COC(=O)[C@@H]1C[C@@]2(O)[C@@H](O)[C@@H](O)[C@@H](O)C[C@H]2N1Cc1ccc(C(C)(C)C)cc1	-11%	?	?	.
N#Cc1c(-n2cccc2/C=N/O)sc2c1CCCC2	-19%	6%	1%	?
CS(=O)(=O)N1CCN(c2ccccc2NC(=O)Cc2ccccc2)CC1	-2%	1%	-14%	-23
CC1(C)C(=O)C2C[C@]3(O)C4=CC(=O)OC(c5ccoc5)[C@]4(C)CCC3[C@](C)(C2=O)C1CC(=O)O (some centres undefined)	-10%	6%	8%	.
O=C(C1CCN(S(=O)(=O)c2cccnc2)CC1)N1CCCCC1	20µM*	4%	7%	4
CN1/C(=C\C(=O)c2cncc(Br)c2)C(C)(C)c2ccccc21	-11%	0%	-5%	-84*
COc1ccc(N2Cc3cccc(C(=O)NC(C)CCc4ccco4)c3C2=O)cc1 (centres undefined)	?	?	25µM*	13
Cc1oc2cc(OC(=O)c3ccco3)ccc2c(=O)c1-c1nc2ccccc2n1C	-25%	0%	?	-93*
C=CCNC(=S)/N=c1/ccccn1CC	.	-10%	.	.
CC(=O)N1CCN(C2c3cccc4cccc(c34)C2NS(=O)(=O)c2ccccc2)CC1 (centres undefined)	-3%	4%	?	61
Cc1ccc(/C=C/C(=O)N2CCN(Cc3ccccc3)CC2)o1	-26%	-22%	8.9µM*	21
CCOCCCNC(=O)c1ccc(N2CCCC2)c(NS(=O)(=O)c2ccc(C)cc2)c1	.	?	7.9µM*	.
Cc1csc(C(=O)O)c1NC(=O)c1cccc([N+](=O)[O-])c1	.	-2%	14µM*	.
O=C1CC(c2ccccc2)Oc2ccccc21 (centres undefined)	-17%	?	-3%	.
O=C(Cn1cnc2c(nnn2Cc2ccc(F)cc2)c1=O)NCc1ccco1	16µM*	-6%	6%	37
COc1ccc(CCNC(=O)c2ccc(CSc3ccccc3)o2)cc1	.	-16%	3.5µM*	.
O=C1CCC[C@H]1C(=O)Nc1ccc2ccccc2c1	-7%	.	12%[13.5 µM]	.
COc1cc(/C=N/S(=O)(=O)CCc2ccccc2)ccc1O	-12%	-3%	28µM*	58
CCCCN1C(=O)/C(=C/C=C2/CC(C)(C)CN2C)SC1=S	-4%	-4%	6.3µM*	-25
O=S(=O)(O)C(c1ccccc1)[C@@H](O)c1ccccc1 (some centres undefined)	-9%	.	24%[13.5 µM]	.
C/C(=N/NC(=O)c1cccnc1)C1=C(O)CC(C)(C)CC1=O	.	-7%	4%	.
Nc1c(Cl)ncnc1N/N=C/c1cccc(O)c1	.	-4%	.	.
SMILES	HPGD block	JMJD2E inh	ALDH1A1 block	PNC inhibitor
NC(=O)COC(=O)c1ccccc1Oc1ccccc1	.	-7%	6%	.
O=C(/C=C\NCC(=O)c1ccccc1)c1ccc2ccccc2c1	.	18µM*	4.5µM*	?
COC(=O)c1ccc(C)c(NS(=O)(=O)c2ccc(OC)cc2)c1	-2%	1%	0.79µM*	-94*
O=C(CCCn1c(=O)[nH]c2cc(Cl)ccc2c1=O)NCCCN1CCCC1	-13%	-5%	12%	22
COc1ccc(C(=O)NCc2cccnc2)cc1OC	-13%	12%	25µM*	?
COCCN(Cc1nc(C2(c3ccc(C)cc3)CCCC2)no1)C(C)C	.	-3%	-1%	.
CC(=O)n1cc([C@@H]2C=C(C(=O)N3CCN(Cc4ccccc4)CC3)O[C@H](OCc3ccc(CO)cc3)C2)c2ccccc21	.	20µM*	16µM*	.
CCOC(=O)c1c(-c2cccs2)csc1NC(=O)CSc1ncn[nH]1	?	-15%	20µM*	?
Cc1cccc(NC(=O)/C(C#N)=C\c2cc(C)n(-c3ccc(C(=O)O)cc3)c2C)c1	.	-29%	3.2µM*	.
O=C(c1ccccc1)N1CCCCC(S(=O)(=O)c2ccc3ccccc3c2)C1=O (centres undefined)	-5%	-4%	10µM*	8

Screening results: PubChem BioAssay, National Center for Advancing Translational Sciences (NCATS)
